From PubChem
An excerpt weighted towards active compounds, which were near 6.3% of everything screened.
Spn DPM-DC inh: inhibitors of Streptococcus pneumoniae diphosphomevalonate decarboxylase; 65,000 tested, 0.49% active; calls only at 10 µM; purified DPM-DC, PK/LDH coupled NADH fluorescence;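 active = the 320 compounds with the highest percent inhibition in the single-dose primary screen, excluding strongly autofluorescent ones, cut at about 32% in these data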;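 also: kinetic rate of NADH fluorescence loss reporting ADP formed by the decarboxylase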
Abs 340nm: absorbance at 340 nm | compound absorbance at 340 nm, fold over control | fold change at 10 µM | 65,000 tested, under 10 active;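 active = at 10 µM dose, initial 340 nm absorbance at least 2 fold that of control wells; inactive = change under 2 fold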;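 also: initial absorbance extrapolated from kinetic A340 decline of NADH oxidation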
MK inhibit: S. pneumoniae mevalonate kinase inhibition; 65,000 tested, 0.48% active; inhibition, % at 10 µM; purified MK, PK/LDH-coupled NADH absorbance 340 nm;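 active = ranked among the strongest by inhibition in the single 10 µM screen, a fixed top-ranked set picked for dose follow-up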
NADH enzymes: blocks coupling enzymes of NAD/NADH assays; coupled PK/LDH NADH assays, four targets; IC50, µM (series often up to 10 µM), for the others: at the top dose inhibition; 65,000 tested, 0.02% active; AID 774;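 active = single-dose screening hits from any of four coupled enzyme assays that gave an IC50 when retested across doses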;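 also: the DPM-DC format reads NADH fluorescence rather than 340 nm absorbance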
Fluor 339 460: intrinsic fluorescence of library compounds, ex339/em460 – biochemical, MLSMR library, data from DPM-DC assay, artefact control, profiling panel. compound autofluorescence, ex339/em460 nm, NADH buffer; active compounds read high; 1 = no-compound wells, NADH background. fluorescence fold increase at 10 µM. 65,000 tested, 5.5% active. AID 709;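 active = at 10 µM, mean starting fluorescence two-fold or more over control wells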;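 also: signal is the first read of a kinetic run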
Spn PMK inh: blocks S. pneumoniae phosphomevalonate kinase; 65,000 tested, 0.49% active; AID 539; purified PMK, PK/LDH-coupled NADH absorbance 340 nm; inhibition, % at 10 µM;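 active = top-ranked compounds by inhibition in the single 10 µM screen, taking a fixed number of the strongest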;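 also: 0% = full reaction with DMSO carrier and 100% = background rate without enzyme reaction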
An asterisk follows results filed as active; i = inactive; nt = no result shown; + = active, no number.

SMILES	Spn DPM-DC inh	Abs 340nm	MK inhibit	NADH enzymes	Fluor 339 460	Spn PMK inh
c1ccc2nc3c(nc2c1)c1ccccc1n3CCN1CCOCC1	i	1.1	5	2%	1.2	2
CCCc1c(O)nc(SCCN(CC)CC)n(C(=O)c2ccccc2)c1=O	i	1	11	9%	1	15
CCN1CCN(CCCNC(=O)C2c3ccccc3C(=O)N(C)C2c2ccc(OC)cc2)CC1 (configuration not stated)	i	1	3	2%	1	0
CCCCC(=O)Nc1ccc(C(=O)NCC(=O)OC)cc1	i	1	12	7%	1.1	6
CCCS(=O)(=O)N1CCCC(C(=O)NCC2CCCO2)C1 (configuration not stated)	i	0.97	0	2%	1.1	5
CCOC(=O)CC1C(=O)NCCN1C(=O)c1cc2c(=O)n3ccccc3nc2s1 (configuration not stated)	nt	1.2	2	2%	2.1*	2
O=C(Cn1c(=O)c2c(ncn2Cc2ccccc2)n(Cc2ccccc2)c1=O)N1CCCC1	i	1	0	5%	1.1	14
N#Cc1nc(-c2cccs2)oc1NCCc1ccccc1	nt	0.99	0	3%	2.5*	10
CCOC(=O)N1CCN(C(=O)CCc2c(C)nc3nc(C)nn3c2C)CC1	i	0.98	5	5%	1.1	10
Oc1ccc2[nH]cnc2c1CN1CCCCC1	i	0.98	7	2%	1	7
CCCN1CCN(C(c2cc3cc4c(cc3[nH]c2=O)OCO4)c2nnnn2C(C)(C)C)CC1 (configuration not stated)	nt	1.1	6	3%	3.9*	0
CCOC(=O)c1[nH]c2cc(OC)c(OC)cc2c1NC(=O)CN(C)C1CCCCC1	nt	1.1	11	13%	3.7*	14
Nn1cc(-c2ccccc2)nc1SCC(=O)NCCN1C(=O)CSC1=O	i	1	1	3%	1.1	7
CCOc1ccc(Nc2nc(Cc3nnc(SCC(=O)NCC4CCCO4)n3C)cs2)cc1 (configuration not stated)	i	0.95	5	7%	1.1	16
CCOC(=O)Cc1c(C)c2ccc(N(CC)CC)cc2oc1=O	nt	1	9	12%	4.4*	15
N#Cc1nc(Cc2cccc3ccccc23)oc1NCc1ccc(F)cc1	i	1	9	3%	1.1	1
CC(C)C1CC(O)(C2(O)CCCCC2)ON1 (configuration not stated)	i	0.99	8	8%	1.1	16
CC(=O)C(C)Oc1ccc2c3c(c(=O)oc2c1)CCCCC3 (configuration not stated)	nt	1.2	0	5%	3.7*	9
Cc1cccc2cc(C#N)c(NCCCn3ccnc3)nc12	i	0.98	0	12%	2.6*	17
Cc1onc(-c2c(Cl)cccc2Cl)c1C(=O)Nc1ccc2c(c1)OCO2	i	1	9	15%	1.1	28*
CCOc1ccc2cc(C#N)c(SCC(=O)NC(C)CC)nc2c1 (configuration not stated)	i	1	5	5%	3.2*	0
COc1ccc(-c2cn3c4c(sc3n2)CCCC4)cc1	i	1	6	4%	1.1	6
OC1CCCN(Cc2ccc3c(c2)Cc2ccccc2-3)C1 (configuration not stated)	i	1	9	14%	1.1	33*
Cc1ccc(OCc2nnc(NC(=O)Cc3cccs3)s2)cc1	i	1	11	4%	1.1	0
O=C(NCc1ccco1)c1cc2cc3ccc(Cl)cc3nc2o1	i	1	2	8%	1.8	12
SMILES	Spn DPM-DC inh	Abs 340nm	MK inhibit	NADH enzymes	Fluor 339 460	Spn PMK inh
Cc1cccc(-n2c(=O)[nH]c3c(C(N)=O)nc(-c4ccccc4Cl)nc32)c1	nt	1.1	3	6%	2.1*	9
O=C(O)C1C2C=CC(O2)C1C(=O)NCCCn1ccnc1 (configuration not stated)	i	1	5	7%	1	17
COC(=O)c1cc(Cl)c(NS(=O)(=O)c2ccccc2)cc1OC	+	1	0	15%	1.9	11
CCCn1c(NC(=O)c2ccccc2)nc2ccccc21	i	1.1	7	2%	1.2	0
CC(=O)Oc1cc(OC(C)=O)c2c(C)cc(=O)oc2c1	nt	1.1	0	0%	2.2*	0
COc1ccc(-c2noc(CCC(=O)Nc3nc4ccccc4s3)n2)cc1	i	1	2	1%	1.1	6
Cc1cccn2c(=O)c3cc(C(=O)N4CCc5ccccc54)n(C)c3nc12	i	1	8	9%	2.5*	10
Cc1ccc2c(CC(=O)OC(C)C(=O)NCc3ccc4c(c3)OCO4)coc2c1 (configuration not stated)	i	0.99	2	5%	1	12
COc1cc(NC(=O)c2cc3ccccc3o2)c(OC)cc1Cl	nt	1.1	5	8%	2.2*	10
COc1cc2c(cc1OC)-c1cc(NC3CCCCCC3)nc(=O)n1CC2	nt	1.1	8	9%	3.3*	9
Cc1cc2oc(=O)cc(C)c2c(=O)o1	i	1	0	10%	1.2	9
Cc1nc2c(C(=O)N3CCCCC3)cnn2c(C)c1Cc1ccccc1F	i	1	0	5%	3.2*	3
O=C(CSc1nnc2sc3ccccc3n12)NCc1ccc2c(c1)OCO2	i	1	4	7%	1.1	16
CC(C)Cc1cc(C(=O)O)n[nH]1	i	1	10	16%	2*	10
CCC(=O)Nc1c(C#N)c2nc3ccccc3nc2n1-c1ccc(C)cc1	nt	1.1	12	10%	3.7*	8
CC(C)CC(c1nnnn1Cc1ccccc1)N1CCN(C(=O)c2ccco2)CC1 (configuration not stated)	i	0.99	0	7%	0.89	14
c1ccc(-c2noc(-c3cccc4ccccc34)n2)nc1	nt	1	8	7%	3.3*	6
COCCCn1c(=N)c(C(=O)NCC2CCCO2)cc2c(=O)n3ccccc3nc21 (configuration not stated)	nt	1	4	9%	4.9*	13
Cc1ccc2c(c1)c1c3n2CCN(C(=O)Cn2c(-c4ccccc4)noc2=O)C3CCC1 (configuration not stated)	i	1	4	10%	3.2*	12
COC(=O)c1cc2occc2n1CC(=O)Nc1ccc(OC)c(OC)c1OC	+	1	22	35%	1	0
Cc1cc(=O)n2[nH]c(-c3ccccc3Cl)cc2n1	i	0.98	0	8%	1.1	25*
CCOC(=O)c1cc2c(=O)n3cccc(C)c3nc2n(CC2CCCO2)c1=NC(C)=O (configuration not stated)	nt	1	0	5%	2.9*	9
